# Reference: PubChem BioAssay (Tox21)
# “And” between values parts separate entries of the source, which are not always exact repeats. Identical values can stand only once. Inconclusive results are not listed. Where a call stands in place of a potency, no number is given. The source made the active and inactive calls. Unless noted, the call rests on the fitted dose curve; in most records, active means well fitted curve in the direction sought with a large enough effect in the repeat runs; inconclusive means weak or mixed curves; inactive means no such curve, though single readings can be large; an effect the other way counts as inactive or inconclusive.
# Tests used:
# [1] = qHTS assay for small molecule agonists of the p53 signaling pathway (AID 651631; calls by dose curve; further: nearly all actives have a fitted effect of over 15% in size)
# In short: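 Beta-lactamase reporter activity under p53 response elements was quantified in HCT-116 cells by FRET fluorescence, following 16 h incubation with test compounds at 37 °C and 2 h substrate development at room temperature.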
# [2] = qHTS assay for small molecules that induce genotoxicity in human embryonic kidney cells expressing luciferase-tagged ATAD5 (AID 651632); further: nearly all actives have a fitted effect of over 15% in size
# In short: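 HEK293T cells carrying luciferase-tagged ATAD5 were given compound or DMSO vehicle and incubated 16 hr at 37C, 5% CO2. Luciferase activity was read after 30 min at room temperature with Amplite; a rise signals genotoxic stress.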
# [3] = qHTS assay for small molecules that induce genotoxicity in human embryonic kidney cells expressing luciferase-tagged ATAD5 - cell viability (AID 651634; calls by dose curve; further: nearly all actives have a fitted effect of over 25% in size)
# In short: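 HEK293T cells carrying luciferase-tagged ATAD5, 2,000 cells/well, exposed to compound for 15.5 hr at 37C. Viability read as live-cell protease activity by CellTiter-Fluor fluorescence after 30 min at 37C.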
# [4] = qHTS assay for small molecule disruptors of the mitochondrial membrane potential - cell viability (AID 720634; calls by dose curve;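 further: human HepG2 liver cancer cells; series mostly up to about 83 µM; nearly all actives have a fitted effect of over 20% in size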)
# In short: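 HepG2 cells, 2,000 per well, attached overnight, then treated 1 hr at 37 C, 5% CO2. Viability read as ATP by CellTiter-Glo luminescence after 30 min at room temperature. Read in the same wells as the m-MPI membrane-potential dye assay.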
# [5] = qHTS assay to test for compound auto fluorescence at 590 nm (red) in HepG2 cells (AID 720674)
# In short: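 Seeding: 2,000 HepG2 cells/well, MEM/10% FBS, overnight 37 C. Dosing: compound vs DMSO. Incubation: 1 hr, 37 C, 5% CO2. Read: fluorescence 540 ex/590 em, Rose Bengal sodium as red reference.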
# [6] = qHTS assay to test for compound auto fluorescence at 535 nm (green) in HepG2 cells (AID 720675)
# [7] = qHTS assay to test for compound auto fluorescence at 460 nm (blue) in HEK293 cells (AID 720678)
# In short: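 HEK293 cells (2,000 per well, medium with 10% dialyzed FBS) attached for 4-5 hr at 37C, then received compound and stood overnight at 37C, 5% CO2. Blue fluorescence was read at Ex/Em 405/460 nm and expressed relative to triamterene.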
# [8] = qHTS assay to test for compound auto fluorescence at 590 nm (red) in HEK293 cells (AID 720679)
# In short: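 HEK293 cells (2,000/well, medium with 10% dialyzed FBS) attached for 4-5 hr at 37C, received 23 nL compound and were incubated overnight at 37C, 5% CO2. Red fluorescence was then read at 540/590nm Ex/Em, referenced to Rose Bengal sodium.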
# [9] = qHTS assay for small molecule disruptors of the mitochondrial membrane potential (AID 720635); further: potency means the concentration at half of the fitted maximal effect
# In short: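 HepG2 cells exposed to compound 1 hr at 37C, then Mito-MPS dye 30 min. Ratio read of aggregate (540/590 nm) versus monomer (490/535 nm) fluorescence.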
# [10] = qHTS assay for small molecule agonists of the p53 signaling pathway - cell viability (AID 651633; calls by dose curve;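 further: p53RE-bla HCT reporter cells with a stable beta-lactamase p53 reporter; series mostly up to about 83 µM; nearly all actives have a fitted effect of over 30% in size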)
# In short: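 p53RE-bla cells were treated with compound for 16 hours at 37 C. Cytotoxicity was then measured as CellTiter-Glo luminescence after 30 min at room temperature.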
SMILES,outcome [1],Potency [2],Potency [3],Potency [4],outcome [5],outcome [6],outcome [7],outcome [8],Potency [9],outcome [10]
Cc1ccc(Cl)cc1Cl,inactive,inactive,inactive,inactive,inactive,inactive,inactive,inactive,–,–
CC(=O)Nc1ccc(S(N)(=O)=O)cc1,inactive,inactive,inactive,inactive,inactive,inactive,inactive,inactive,–,–
CC(C(=O)O)c1ccc(CC2CCCC2=O)cc1 (stereo not drawn),inactive,inactive,inactive,inactive,inactive,inactive,inactive,inactive,inactive,–
COCCCOCCCOC,–,inactive,inactive,inactive,inactive,inactive,inactive,inactive,inactive,inactive
c1cnc(N2CCN(Cc3ccc4c(c3)OCO4)CC2)nc1,–,inactive,inactive,inactive,inactive,inactive,inactive,inactive,inactive,inactive
FC1(F)C(F)(F)C(F)(F)C2(F)C(F)(F)C(F)(F)C(F)(F)C(F)(F)C2(F)C1(F)F (stereo not drawn),–,inactive,inactive,inactive,inactive,inactive,inactive,inactive,inactive,inactive
CC(C)c1cc2c(cc1S(=O)(=O)O)[C@@]1(C)CCC[C@@](C)(C(=O)O)[C@@H]1CC2,inactive,inactive,inactive,inactive,inactive,inactive,inactive,inactive,inactive,–
COc1ccc(CCN(C)CCCC(C#N)(c2cc(OC)c(OC)c(OC)c2)C(C)C)cc1OC (stereo not drawn),inactive,inactive,inactive,inactive,inactive,inactive,inactive,inactive,–,–
N=c1nc(N2CCCCC2)cc(N)n1O,inactive,inactive,inactive,inactive,inactive,inactive,inactive,inactive,inactive,–
Cc1cc2c(cc1S(N)(=O)=O)S(=O)(=O)CCC2,inactive,inactive,inactive,inactive,inactive,inactive,inactive,inactive,–,–
CCCCCCCCCCCCCCCCC,–,inactive,inactive,inactive,inactive,inactive,inactive,inactive,inactive,inactive
Nc1cc(=O)[nH]c(N)n1,inactive,inactive,inactive,inactive,inactive,inactive,inactive,inactive,inactive,–
COCCc1ccc(OCC(O)CNC(C)C)cc1 (stereo not drawn),inactive,inactive,inactive,inactive,inactive,inactive,inactive,inactive,inactive,–
O=C1OC(=O)C2CCCCC12 (stereo not drawn),inactive,inactive,inactive,inactive,inactive,inactive,inactive,inactive,inactive,–
CC(=O)CC(C)C,–,inactive,inactive,inactive,inactive,inactive,inactive,inactive,inactive,inactive
CCCCCOC(=O)CCCCC,inactive,inactive,inactive,inactive,inactive,inactive,inactive,inactive,–,–
CCN(CC)CCOCCOC(=O)C1(c2ccccc2)CCCC1,inactive,inactive,inactive,inactive,inactive,inactive,inactive,inactive,–,–
COC(=O)CC(C)=O,–,inactive,inactive,inactive,inactive,inactive,inactive,inactive,inactive,inactive
CCN1CCC[C@H]1CNC(=O)c1cc(S(N)(=O)=O)ccc1OC,inactive,inactive,inactive,inactive,inactive,inactive,inactive,inactive,inactive,–

SMILES,outcome [1],Potency [2],Potency [3],Potency [4],outcome [5],outcome [6],outcome [7],outcome [8],Potency [9],outcome [10]
CC(C)(C)NCCNC(C)(C)C,inactive,inactive,inactive,inactive,inactive,inactive,inactive,inactive,–,–
CCOC(=O)c1c(C)n(C)c2ccc(O)cc12,–,inactive,inactive,inactive,inactive,inactive,inactive,inactive,7.84 µM (active),inactive
CC(C)(c1ccc(O)cc1)c1ccc(O)cc1,–,inactive,inactive,inactive,inactive,inactive,inactive,inactive,6.78 µM (active) and 5.54 µM (active),inactive
OCCCC1CCCCC1,–,inactive,inactive,inactive,inactive,inactive,inactive,inactive,inactive,inactive
O=C1CC2CC1C1CCCC21 (stereo not drawn),inactive,–,inactive,inactive,inactive,inactive,inactive,inactive,inactive,–
CCCCCCCCS(=O)(=O)Cl,inactive,inactive,inactive,inactive,inactive,inactive,inactive,inactive,inactive,–
COc1cc(C(=O)N2CCCCCCC2)cc(OC)c1OC,inactive,inactive,inactive,inactive,inactive,inactive,inactive,inactive,–,–
C=CCCCCCCCCC=O,inactive,inactive,inactive,inactive,inactive,inactive,inactive,inactive,–,–
N=C(N)c1ccccc1,inactive,inactive,inactive,inactive,inactive,inactive,inactive,inactive,–,–
CC(C)CCCC(C)N (stereo not drawn),inactive,inactive,inactive,inactive,inactive,inactive,inactive,inactive,inactive,–
CC(C)(CC(=O)O)C(=O)O,inactive,inactive,inactive,inactive,inactive,inactive,inactive,inactive,inactive,–
CC(C)=CCCC(C)CC(=O)O (stereo not drawn),–,inactive,inactive,inactive,inactive,inactive,inactive,inactive,inactive,inactive
Brc1c(NC2=NCCN2)ccc2nccnc12,inactive,–,inactive,inactive,inactive,inactive,inactive,inactive,–,inactive
CC/C=C\CC/C=C/C(OCC)OCC,inactive,inactive,inactive,inactive,inactive,inactive,inactive,inactive,–,–
Cc1ccc(=O)n(-c2ccccc2)c1,inactive,inactive,inactive,inactive,inactive,inactive,inactive,inactive,–,–
NCCCNCCSP(=O)(O)O,–,inactive,inactive,inactive,inactive,inactive,inactive,inactive,inactive,inactive
CO[Si](CCCOCC1CO1)(OC)OC (stereo not drawn),inactive,inactive,inactive,inactive,inactive,inactive,inactive,inactive,inactive,–
CCN(Cc1ccncc1)C(=O)C(CO)c1ccccc1 (stereo not drawn),inactive,–,inactive,inactive,inactive,inactive,inactive,inactive,inactive,–
